Results filed as inconclusive are left out. A call without a number means that no potency is given here. Calls of active or inactive are those of the source. The call rests on the fitted dose curve; in most records, active means well fitted curve in the direction sought with a large enough effect in the repeat runs; inconclusive means weak or mixed curves; inactive means no such curve, though single readings can be large; an effect the other way counts as inactive or inconclusive.
Columns and labels:
[1] = molecular target: Cytochrome P450 2C19 (Homo sapiens) (UniProt P33261); test: Cytochrome P450 Family 2 Subfamily C Member 19 (CYP2C19) small molecule antagonists: luciferase reporter qHTS assay (AID 1671197); further: nearly all actives have a fitted effect of over 65% in size
Chain of Cytochrome P450 2C19 (Homo sapiens) (P33261 whole entry, looked up): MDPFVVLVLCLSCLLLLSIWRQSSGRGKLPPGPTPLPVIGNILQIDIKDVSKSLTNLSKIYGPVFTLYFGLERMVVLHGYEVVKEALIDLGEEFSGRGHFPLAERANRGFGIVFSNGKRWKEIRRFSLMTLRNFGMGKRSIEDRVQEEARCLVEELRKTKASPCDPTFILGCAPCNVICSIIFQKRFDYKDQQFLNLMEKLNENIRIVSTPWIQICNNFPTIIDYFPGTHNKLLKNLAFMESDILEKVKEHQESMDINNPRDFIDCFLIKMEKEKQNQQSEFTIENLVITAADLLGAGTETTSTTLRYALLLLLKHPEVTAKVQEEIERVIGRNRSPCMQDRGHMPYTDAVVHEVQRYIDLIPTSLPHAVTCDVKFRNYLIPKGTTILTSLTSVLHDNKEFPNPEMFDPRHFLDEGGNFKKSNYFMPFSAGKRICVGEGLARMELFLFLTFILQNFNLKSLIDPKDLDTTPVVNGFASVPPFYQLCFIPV
In short: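 CYP2C19 P450-Glo, 1536-well qHTS. Cpd + enzyme/proluciferin substrate 10 min RT; + NADPH regen, 37C 1 h; stop with luciferin detection reagent, 20 min RT, luminescence (RLU). Pos ctrl ketoconazole.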

[2] = molecular target: Cytochrome P450 2D6 (Homo sapiens) (UniProt P10635); test: Cytochrome P450 Family 2 Subfamily D Member 6 (CYP2D6) small molecule antagonists: luciferase reporter qHTS assay (AID 1671196); further: nearly all actives have a fitted effect of over 50% in size
Chain of Cytochrome P450 2D6 (Homo sapiens) (P10635 whole entry, looked up): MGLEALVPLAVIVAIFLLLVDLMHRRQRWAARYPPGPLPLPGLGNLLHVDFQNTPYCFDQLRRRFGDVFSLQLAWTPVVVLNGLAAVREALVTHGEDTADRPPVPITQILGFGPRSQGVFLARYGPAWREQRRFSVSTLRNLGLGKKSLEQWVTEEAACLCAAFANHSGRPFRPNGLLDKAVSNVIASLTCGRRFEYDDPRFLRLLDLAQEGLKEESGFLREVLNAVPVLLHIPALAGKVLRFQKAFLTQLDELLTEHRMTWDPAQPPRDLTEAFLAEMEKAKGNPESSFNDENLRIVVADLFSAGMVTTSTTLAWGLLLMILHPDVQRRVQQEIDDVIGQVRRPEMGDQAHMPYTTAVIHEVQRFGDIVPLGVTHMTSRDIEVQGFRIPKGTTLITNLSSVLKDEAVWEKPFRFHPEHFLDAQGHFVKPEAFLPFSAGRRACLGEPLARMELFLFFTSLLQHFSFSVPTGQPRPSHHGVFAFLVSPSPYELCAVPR
In short: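 Test chemicals meet CYP2D6 plus proluciferin substrate (10 min, RT); NADPH regenerating solution then drives turnover for 1 h. Detection reagent halts the reaction; luminescence measured after 20 min.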

[3] = molecular target: Cytochrome P450 1A2 (Homo sapiens) (UniProt P05177); test: Cytochrome P450 Family 1 Subfamily A Member 2 (CYP1A2) small molecule antagonists: luciferase reporter qHTS assay (AID 1671199); further: nearly all actives have a fitted effect of over 50% in size
Chain of Cytochrome P450 1A2 (Homo sapiens) (P05177 whole entry, looked up): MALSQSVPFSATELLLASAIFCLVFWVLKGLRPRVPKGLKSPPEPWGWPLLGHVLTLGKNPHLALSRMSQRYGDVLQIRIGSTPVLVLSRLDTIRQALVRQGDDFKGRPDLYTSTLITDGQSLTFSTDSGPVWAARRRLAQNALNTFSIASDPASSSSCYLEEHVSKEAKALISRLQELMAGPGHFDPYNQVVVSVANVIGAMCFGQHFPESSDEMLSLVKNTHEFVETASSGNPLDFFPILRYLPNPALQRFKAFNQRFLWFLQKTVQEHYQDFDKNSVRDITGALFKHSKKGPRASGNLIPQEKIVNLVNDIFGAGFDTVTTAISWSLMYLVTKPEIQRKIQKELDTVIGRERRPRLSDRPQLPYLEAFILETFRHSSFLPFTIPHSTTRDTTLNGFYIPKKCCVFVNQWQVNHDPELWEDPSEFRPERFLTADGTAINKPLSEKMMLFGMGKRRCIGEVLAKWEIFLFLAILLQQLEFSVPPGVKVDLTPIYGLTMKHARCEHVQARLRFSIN
In short: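 Steps: enzyme-substrate mix dispensed; test compounds and furafylline control pinned in; 10 min room temperature; NADPH regeneration solution added, 1 h; reaction stopped with luciferin detection reagent; luminescence read after 20 min.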

[4] = molecular target: Voltage-gated inwardly rectifying potassium channel KCNH2 (Homo sapiens) (UniProt Q12809); test: Human Ether-a-go-go-Related Gene (hERG) channel small molecule antagonists: fluorescence cell-based qHTS assay (AID 1671200); further: nearly all actives have a fitted effect of over 50% in size
Chain of Voltage-gated inwardly rectifying potassium channel KCNH2 (Homo sapiens) (Q12809 whole entry, looked up): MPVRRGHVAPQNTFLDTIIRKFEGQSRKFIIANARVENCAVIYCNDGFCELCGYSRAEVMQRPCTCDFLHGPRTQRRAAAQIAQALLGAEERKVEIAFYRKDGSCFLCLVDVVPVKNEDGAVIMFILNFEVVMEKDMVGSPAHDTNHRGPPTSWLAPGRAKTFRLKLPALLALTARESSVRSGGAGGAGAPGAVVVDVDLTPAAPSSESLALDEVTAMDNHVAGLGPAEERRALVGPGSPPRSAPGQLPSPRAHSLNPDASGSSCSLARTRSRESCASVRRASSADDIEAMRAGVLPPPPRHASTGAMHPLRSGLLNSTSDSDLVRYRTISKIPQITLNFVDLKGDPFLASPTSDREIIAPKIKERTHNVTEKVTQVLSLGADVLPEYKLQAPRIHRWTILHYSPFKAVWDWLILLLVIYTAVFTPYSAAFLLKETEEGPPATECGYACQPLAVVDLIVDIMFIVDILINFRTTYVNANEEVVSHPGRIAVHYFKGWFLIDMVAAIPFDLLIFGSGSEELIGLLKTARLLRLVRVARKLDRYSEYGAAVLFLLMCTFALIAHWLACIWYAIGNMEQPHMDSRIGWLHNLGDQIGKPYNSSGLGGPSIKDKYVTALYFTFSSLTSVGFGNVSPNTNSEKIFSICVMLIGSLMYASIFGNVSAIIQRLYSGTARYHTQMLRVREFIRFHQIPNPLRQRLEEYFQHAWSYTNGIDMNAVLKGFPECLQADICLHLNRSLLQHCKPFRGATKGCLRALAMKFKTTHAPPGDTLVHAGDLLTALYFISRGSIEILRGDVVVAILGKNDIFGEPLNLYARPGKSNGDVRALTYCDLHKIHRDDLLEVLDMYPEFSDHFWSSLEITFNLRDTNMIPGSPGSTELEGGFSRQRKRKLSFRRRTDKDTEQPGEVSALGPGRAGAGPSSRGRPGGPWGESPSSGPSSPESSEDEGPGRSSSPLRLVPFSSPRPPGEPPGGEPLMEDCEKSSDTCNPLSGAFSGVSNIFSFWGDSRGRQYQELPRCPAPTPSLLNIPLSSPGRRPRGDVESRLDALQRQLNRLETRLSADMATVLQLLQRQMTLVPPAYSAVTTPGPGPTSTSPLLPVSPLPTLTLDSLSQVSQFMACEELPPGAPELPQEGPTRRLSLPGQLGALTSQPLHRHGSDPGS
In short: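 First, 1000 cells per well are seeded and cultured overnight at 37 C. Next, FluxOR II dye is loaded for 1 h at room temperature, protected from light. After 10 more minutes, stimulus is added and fluorescence is read.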

[5] = molecular target: Cytochrome P450 2C9 (Homo sapiens) (UniProt P11712); test: Cytochrome P450 Family 2 Subfamily C Member 9 (CYP2C9) small molecule antagonists: luciferase reporter qHTS assay (AID 1671198); further: nearly all actives have a fitted effect of over 50% in size
Chain of Cytochrome P450 2C9 (Homo sapiens) (P11712 whole entry, looked up): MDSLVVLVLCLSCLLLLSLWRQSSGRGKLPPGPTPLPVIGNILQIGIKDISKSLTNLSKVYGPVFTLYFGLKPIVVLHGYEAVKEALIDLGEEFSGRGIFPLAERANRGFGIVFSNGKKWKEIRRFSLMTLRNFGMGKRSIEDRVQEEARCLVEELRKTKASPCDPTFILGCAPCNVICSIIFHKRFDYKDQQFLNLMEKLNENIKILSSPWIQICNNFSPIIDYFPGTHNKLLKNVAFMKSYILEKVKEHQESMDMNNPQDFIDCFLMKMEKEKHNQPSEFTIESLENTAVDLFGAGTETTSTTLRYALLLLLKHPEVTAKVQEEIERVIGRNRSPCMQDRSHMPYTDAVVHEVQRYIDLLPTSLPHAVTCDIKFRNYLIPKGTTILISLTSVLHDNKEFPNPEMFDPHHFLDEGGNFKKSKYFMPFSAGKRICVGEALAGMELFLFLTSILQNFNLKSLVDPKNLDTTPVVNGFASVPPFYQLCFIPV
In short: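 CYP2C9 activity was measured with a P450-Glo proluciferin substrate. Enzyme–substrate mix was held with compound for 10 min at room temperature, then NADPH regeneration solution was added for 1 h at 37C. Luciferin product was read as luminescence.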

[6] = molecular target: Cytochrome P450 3A4 (Homo sapiens) (UniProt P08684); test: Cytochrome P450 Family 3 Subfamily A Member 4 (CYP3A4) small molecule antagonists: luciferase reporter qHTS assay (AID 1671201); further: nearly all actives have a fitted effect of over 50% in size
Chain of Cytochrome P450 3A4 (Homo sapiens) (P08684 whole entry, looked up): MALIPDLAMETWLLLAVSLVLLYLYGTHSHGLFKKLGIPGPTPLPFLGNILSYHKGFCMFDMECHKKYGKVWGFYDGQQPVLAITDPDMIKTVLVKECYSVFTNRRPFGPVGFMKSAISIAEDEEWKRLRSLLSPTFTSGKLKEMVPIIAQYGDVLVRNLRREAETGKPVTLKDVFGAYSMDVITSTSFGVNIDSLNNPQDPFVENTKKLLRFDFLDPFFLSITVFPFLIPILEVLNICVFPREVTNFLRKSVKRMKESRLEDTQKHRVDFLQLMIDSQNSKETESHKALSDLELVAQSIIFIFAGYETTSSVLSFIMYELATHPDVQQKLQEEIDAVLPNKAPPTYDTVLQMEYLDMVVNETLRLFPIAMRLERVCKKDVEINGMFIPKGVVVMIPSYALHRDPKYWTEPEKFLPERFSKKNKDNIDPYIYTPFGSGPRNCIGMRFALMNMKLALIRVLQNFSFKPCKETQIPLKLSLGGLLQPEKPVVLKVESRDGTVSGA
In short: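 Enzyme and proluciferin substrate are mixed with test chemicals for 10 min, then NADPH regeneration system drives turnover for 1 h at room temperature. A detection reagent halts the reaction; luminescence after 20 min gives relative activity.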
Potency means the concentration at half of the fitted maximal effect.

O=C1c2ccccc2C(=O)C1(O)O
Potency [1]: 71.4 µM (active)

CO/N=C(/C(=O)N[C@@H]1C(=O)N2C(C(=O)O)=C(COC(N)=O)CS[C@H]12)c1ccco1
Potency [2]: inactive
Potency [3]: inactive
Potency [4]: inactive

CO[C@]1(NC(=O)CSC(F)F)C(=O)N2C(C(=O)O)=C(CSc3nnnn3CCO)CO[C@H]21
Potency [1]: inactive
Potency [5]: inactive
Potency [3]: inactive
Potency [4]: inactive
Potency [6]: inactive

CCCCCCCCCCC(=O)O
Potency [2]: inactive
Potency [3]: inactive
Potency [4]: inactive
Potency [6]: inactive

NC(=O)c1ccncc1
Potency [2]: inactive
Potency [5]: inactive
Potency [4]: inactive
Potency [6]: inactive

CCCC(=O)C(=O)O
Potency [2]: 35.6 µM (active)
Potency [5]: inactive
Potency [4]: inactive
Potency [6]: inactive

CCCCCCCCN
Potency [1]: inactive
Potency [5]: inactive
Potency [3]: inactive
Potency [4]: inactive
Potency [6]: inactive

O=C1CCCCCCCCCCOCCCCO1
Potency [2]: inactive
Potency [3]: 35.6 µM (active)
Potency [6]: 39.9 µM (active)

CCCCOc1ccc(OCCCN2CCOCC2)cc1
Potency [2]: 27.5 µM (active)
Potency [3]: inactive
Potency [6]: inactive

COC(=O)[C@H]1[C@H]2C[C@@H]3c4[nH]c5cc(OC)ccc5c4CCN3C[C@H]2C[C@@H](OC(=O)/C=C/c2ccc(O)c(OC)c2)[C@@H]1OC
Potency [2]: inactive
Potency [3]: inactive
Potency [4]: 0.848 µM (active)

CCC=CC#N
Potency [2]: inactive
Potency [5]: inactive
Potency [4]: inactive
Potency [6]: inactive

Cc1ccc2c(Br)cc(Br)c(O)c2n1
Potency [2]: inactive
Potency [3]: 36.3 µM (active)
Potency [4]: inactive
Potency [6]: inactive

O=C1c2ccccc2C(=O)C1c1ccc(Br)cc1
Potency [2]: inactive
Potency [5]: 3.47 µM (active)
Potency [4]: inactive
Potency [6]: inactive

CCCCCC[C@@H](O)C/C=C\CCCCCCCC(=O)O
Potency [2]: inactive
Potency [3]: inactive
Potency [4]: inactive
Potency [6]: inactive

CC(C)COCC(CN(Cc1ccccc1)c1ccccc1)N1CCCC1 (stereo not drawn)
Potency [2]: 0.0692 µM (active)
Potency [3]: inactive

C[C@H]1C[C@H](O)c2ccsc2S1(=O)=O
Potency [2]: inactive
Potency [5]: inactive
Potency [4]: inactive
Potency [6]: inactive

CN1CCCC(n2nc(Cc3ccc(Cl)cc3)c3ccccc3c2=O)CC1 (stereo not drawn)
Potency [2]: 1.1 µM (active)
Potency [3]: inactive

CCOc1ccccc1O[C@H](c1ccccc1)[C@H]1CNCCO1
Potency [1]: inactive
Potency [5]: inactive
Potency [3]: inactive
Potency [4]: inactive

CN(C)CCN1C(=O)c2ccccc2N(C)c2ccccc21
Potency [1]: inactive
Potency [5]: inactive
Potency [3]: inactive
Potency [4]: inactive
Potency [6]: inactive

COc1ccccc1N1CCN(CC(O)COc2cccc3ccccc23)CC1 (stereo not drawn)
Potency [2]: 1.55 µM (active)
Potency [4]: 1.9 µM (active)
Potency [6]: inactive

CC(=O)[C@H]1[C@H](C#N)C[C@H]2[C@@H]3CC=C4C[C@@H](O)CC[C@]4(C)[C@H]3CC[C@@]21C
Potency [2]: inactive
Potency [3]: inactive
Potency [4]: inactive
Potency [6]: inactive

Nc1ncnc2c1ncn2[C@H]1CC[C@@H](CO)O1
Potency [2]: inactive
Potency [5]: inactive
Potency [4]: inactive
Potency [6]: inactive

CCC1(CO)COCOC1
Potency [2]: inactive
Potency [5]: inactive
Potency [4]: inactive
Potency [6]: inactive

CCCCC(CC)CN (stereo not drawn)
Potency [2]: 36.2 µM (active)
Potency [5]: inactive
Potency [4]: inactive
Potency [6]: inactive

O=C(CCc1ccc(O)cc1)c1c(O)cc(O)cc1O
Potency [1]: 40.8 µM (active)
Potency [5]: 20.5 µM (active)
Potency [3]: 36.4 µM (active)
Potency [4]: inactive
Potency [6]: 12.9 µM (active)

COc1cc(N)c(Cl)cc1C(=O)NC1CCN(CCCOc2ccc(F)cc2)CC1OC (stereo not drawn)
Potency [1]: 15.5 µM (active)
Potency [5]: inactive
Potency [3]: inactive

CC(C)=CCC/C(C)=C/CC/C(C)=C/C(=O)OCC(=O)[C@@]1(O)CC[C@H]2[C@@H]3CCC4=CC(=O)C=C[C@]4(C)[C@H]3[C@@H](O)C[C@@]21C
Potency [1]: 7.76 µM (active)
Potency [5]: 3.89 µM (active)
Potency [3]: inactive
Potency [4]: inactive

O=C1c2ccccc2C(=O)N1CCc1noc(-c2ccc(CN3CCCCCC3)s2)n1
Potency [2]: 8.19 µM (active)
Potency [5]: 20.6 µM (active)
Potency [4]: 20.1 µM (active)
Potency [6]: 0.231 µM (active)

c1ccc(C[n+]2cccc3ccccc32)cc1
Potency [2]: 3.17 µM (active)
Potency [4]: inactive
Potency [6]: inactive

Nc1nnc(-c2ccc([N+](=O)[O-])o2)o1
Potency [2]: 39.9 µM (active)
Potency [3]: 39.9 µM (active)
Potency [4]: inactive
Potency [6]: inactive

C=C/C(C)=C/C/C=C(\C)CCC=C(C)C
Potency [1]: 31.7 µM (active)
Potency [5]: 31.7 µM (active)
Potency [3]: inactive
Potency [4]: inactive
Potency [6]: 15.9 µM (active)

Cc1ccccc1N=C(N)Nc1ccccc1C
Potency [2]: 0.0156 µM (active)
Potency [3]: inactive
Potency [4]: inactive

Oc1cccc(Nc2ccccc2)c1
Potency [2]: 37.1 µM (active)
Potency [3]: 11.7 µM (active)
Potency [4]: inactive
Potency [6]: 29.5 µM (active)

NNC(=O)CP(=O)(c1ccccc1)c1ccccc1
Potency [2]: inactive
Potency [3]: inactive
Potency [4]: inactive

Brc1cc2ccccc2c2ccccc12
Potency [2]: inactive
Potency [3]: 0.32 µM (active)
Potency [4]: inactive

— PubChem BioAssay (Tox21)
